# Screening results from PubChem.
# C diff HTS = blocks growth of Clostridium difficile; Clostridium difficile clinical isolate growth, OD600, 24 h; hits give low values; growth activity, negative = inhibition, % at 16 µg/mL (by protocol); 86,000 tested, 0.25% active; AID 1259249;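 active = mean growth activity at or below -80% and every replicate also at or below -80%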;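 also: 0% = DMSO wells and -100% = levofloxacin 16 µg/mL wells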
# Starred values were filed as active, the others as inactive; ! = a repeat was not active. This is one part of a sample in which hits are shown more often than they occur.
SMILES,C diff HTS
N#Cc1ccc(-c2ccc(C3[C@@H]4CN(Cc5ccccc5F)C[C@H]3N4)cc2)cc1 (stereo not given in full),44
COc1ccc2c3c(n(C)c2c1)[C@H](CO)NCC31CN(C(=O)Nc2ccc3c(c2)OCO3)C1,-3
C[C@@H]1CCCCO[C@@H](CN(C)CC2CCCCC2)[C@@H](C)CN([C@@H](C)CO)C(=O)c2cc(NC(=O)Nc3ccc(C(F)(F)F)cc3)ccc2O1,-58
Cc1noc(C)c1NC(=O)N(C)C[C@@H]1OCCCC[C@@H](C)Oc2ccc(NC(=O)NC(C)C)cc2C(=O)N([C@@H](C)CO)C[C@H]1C,-3
CO[C@H]1CN(C)C(=O)c2ccc(NS(C)(=O)=O)cc2OC[C@H](C)N(Cc2ccccc2)C[C@@H]1C,2
CO[C@H]1CN(C)C(=O)c2ccc(NC(=O)Nc3ccccc3)cc2OC[C@H](C)NC[C@@H]1C,6
CCC(=O)N1CC2(C1)CN(Cc1ccccc1Cl)[C@H](CO)c1c2c2ccc(OC)cc2n1C,12
C[C@@H]1CCCCO[C@H](CN(C)CC2CC2)[C@H](C)CN([C@@H](C)CO)C(=O)c2cc(NC(=O)Nc3ccc(C(F)(F)F)cc3)ccc2O1,6
C[C@H](CO)N1C[C@H](C)[C@@H](CN(C)Cc2ccc(-c3ccccc3)cc2)Oc2ccc(NC(=O)Cc3cn(C)c4ccccc34)cc2CC1=O,-1
COc1ccc(C#Cc2ccc3c(c2)[C@H]2[C@H](CCN2C(=O)c2ccncc2)[C@H](CO)N3)cc1,53
O=C(C[C@H]1CC[C@H](NS(=O)(=O)c2ccccc2)[C@@H](CO)O1)NCc1ccncn1,2
C(=C\c1ccc(C2[C@@H]3CN(Cc4nccs4)C[C@H]2N3)cc1)/c1ccccc1 (stereo not given in full),47
CCC(=O)N[C@H]1CC[C@@H](CCNC(=O)Nc2ccc(F)cc2)O[C@@H]1CO,7
O=C(C[C@H]1CC[C@H]2[C@@H](COC[C@@H](O)CN2C(=O)Nc2ccc(F)cc2)O1)NC1CCC1,13
Fc1ccc(-c2ccc(C3[C@@H]4CN(Cc5cccc(F)c5)C[C@H]3N4)cc2)cc1 (stereo not given in full),-99*
O=C(NCC[C@H]1CC[C@@H](NC(=O)C2CC2)[C@@H](CO)O1)Nc1ccc(C(F)(F)F)cc1,-100*
COc1ccc2c3c([nH]c2c1)[C@H](CO)N(C(=O)CN(C)C)CC31CCN(CC2CCCC2)CC1,6
CCNC(=O)C[C@H]1CC[C@@H]2[C@H](COC[C@@H](O)CN2C(=O)Nc2ccc(C(F)(F)F)cc2)O1,62
C[C@H](CO)N1C[C@H](C)[C@@H](CN(C)C(=O)Nc2ccc3c(c2)OCO3)Oc2cc(C3=CCCCC3)ccc2S1(=O)=O,14
CCC(=O)N1CC(=O)N2[C@H](CO)[C@H](c3ccc(C#Cc4cccc(F)c4)cc3)[C@@H]2C1,10
COc1ccc2c3c([nH]c2c1)[C@H](CO)N(C(=O)CN(C)C)CC31CN(Cc2ccccc2Cl)C1,29
C[C@@H]1CCCCO[C@H](CN(C)Cc2ccc3c(c2)OCO3)[C@H](C)CN([C@@H](C)CO)C(=O)c2cc(NC(=O)Nc3ccc(C(F)(F)F)cc3)ccc2O1,-39
CS(=O)(=O)Nc1ccc2c(c1)[C@@H]1C[C@@H](CC(=O)O)O[C@H](CO)[C@@H]1O2,1
O=C(Cc1ccncc1)N1C[C@@H]2N[C@H](C1)C2c1ccc(-c2cccc(F)c2)cc1 (stereo not given in full),10
CO[C@H]1CN(C)C(=O)c2ccc(NS(=O)(=O)c3ccccc3C)cc2OC[C@H](C)NC[C@@H]1C,1
SMILES,C diff HTS
CCC(=O)N1[C@H](CO)[C@@H](c2ccccc2)C12CN(Cc1cccnc1)C2,11
Cc1ccc(-c2ccc([C@@H]3[C@@H]4CN(Cc5ccccc5F)C[C@H]3N4)cc2)cc1,-101*
COc1ccc(C#Cc2ccc([C@H]3[C@@H](CO)N4CCCCN(C(=O)Nc5cccc(F)c5)C[C@@H]34)cc2)cc1,-19
CC(C)CC#Cc1ccc([C@H]2[C@H](CO)N3CCCCN(C(=O)Nc4ccccc4)C[C@@H]23)cc1,-98*
C[C@@H]1CCCCO[C@H](CN(C)CC2CCCCC2)[C@H](C)CN([C@H](C)CO)C(=O)c2cc(NC(=O)Nc3ccc(C(F)(F)F)cc3)ccc2O1,-103*
O=C(C[C@@H]1CC[C@H]2[C@@H](COC[C@@H](O)CN2C(=O)Nc2ccc(Cl)c(Cl)c2)O1)NC1CCC1,-102*!
COc1ccc2c3c(n(C)c2c1)[C@@H](CO)N(CC1CCOCC1)CC31CCN(Cc2nccs2)CC1,5
Fc1cccc(-c2ccc(C3[C@@H]4CN(Cc5ccccc5F)C[C@H]3N4)cc2)c1 (stereo not given in full),-101*
Cc1ccc(-c2ccc(C3[C@@H]4CN(Cc5cccc(F)c5)C[C@H]3N4)cc2)cc1 (stereo not given in full),-94*
CO[C@@H]1CN(C)C(=O)c2cc(NC(=O)Nc3ccc(Cl)c(Cl)c3)ccc2OC[C@@H](C)NC[C@@H]1C,-97*
CCNC(=O)[C@H]1[C@H](CO)[C@H]2Cn3c(ccc(-c4cccc(F)c4)c3=O)[C@@H]1N2C(C)=O,-2
Cc1cccc(-c2ccc(C3[C@@H]4CN(Cc5cccnc5)C[C@H]3N4)cc2)c1 (stereo not given in full),-1
CCS(=O)(=O)Nc1ccc2c(c1)C(=O)N(C)[C@H]1CC[C@H](CC(=O)OC)O[C@@H]1CO2,2
CO[C@@H]1CN(C)C(=O)c2ccc(NC(=O)C3CC3)cc2OC[C@@H](C)N(CC2CCOCC2)C[C@@H]1C,3
CCCC#Cc1ccc2c(c1)O[C@H](CN(C)Cc1ccc3c(c1)OCO3)[C@H](C)CN([C@H](C)CO)S2(=O)=O,13
O=C(C[C@H]1C=C[C@H](NC(=O)Nc2ccc(F)cc2)[C@@H](CO)O1)NCc1cccc(F)c1,2
CO[C@H]1CN(C)C(=O)c2ccc(NC(=O)Nc3cc(Cl)cc(Cl)c3)cc2OC[C@@H](C)NC[C@@H]1C,8
O=C(C[C@@H]1CC[C@@H]2[C@H](COC[C@@H](O)CN2C(=O)Nc2ccc(C(F)(F)F)cc2)O1)NCC1CCCCC1,58
OC[C@@H]1Nc2ccc(C#Cc3ccc(F)cc3)cc2[C@@H]2[C@H]1CCN2Cc1ccc2c(c1)OCO2,1
CO[C@@H]1CN(C)C(=O)c2ccc(NC(=O)Nc3ccccc3)cc2OC[C@H](C)NC[C@@H]1C,-1
O=C(C[C@H]1CC[C@@H]2[C@H](COC[C@H](O)CN2S(=O)(=O)c2cccc(F)c2)O1)Nc1ccccc1,10
C[C@@H]1CN([C@@H](C)CO)S(=O)(=O)c2ccc(/C=C/c3ccccc3)cc2O[C@H]1CN(C)Cc1ccc(C(=O)O)cc1,-97*
O=C(C[C@@H]1CC[C@@H](NC(=O)c2ccncc2)[C@H](CO)O1)Nc1ccc(-c2ccccc2)cc1,7
